Test results taken from PubChem BioAssay (Tox21).
Inconclusive results are not listed. Activity calls are given as the source filed them. Calls follow the shape of the dose curve; as a rule, active = well fitted curve in the direction sought with a large enough effect in the repeat runs; inconclusive = weak or mixed curves; inactive = no such curve, though single readings can be large; an effect the other way counts as inactive or inconclusive.

Tests used:
[1] = qHTS RealTime-Glo MT Cell Viability Assay in HEK293 cells - 32 hour (AID 1224868); details: RealTime-Glo luminescence; series mostly up to 76.8 µM; also: top concentration of the series differs between compounds; nearly all actives have a fitted effect of over 50% in size
Method in brief: (§1)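 Viability tracked continuously by luminescence as live cells reduce a prosubstrate for NanoLuc; HEK293 cells preincubated 5 h, compound-treated at 37 C, and read at 0, 8, 16, 24, 32 and 40 h.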

[2] = A CellTox Green Cytotoxicity Assay to monitor cytotoxicity in HEK293 cells - 0 hour (AID 1224869); details: CellTox Green fluorescence; series mostly up to 76.8 µM; also: nearly all actives have a fitted effect of over 50% in size
Method in brief: (§2)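 Dead-cell fluorescence measured kinetically: asymmetric cyanine dye, HEK293, 600 cells/well, 5 h settle, 23 nL cpd/DMSO, 37 C, reads 0–40 h every 8 h.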

[3] = qHTS RealTime-Glo MT Cell Viability Assay in HepG2 cells - 40 hour (AID 1224870); details: RealTime-Glo luminescence; series mostly up to 76.8 µM; also: nearly all actives have a fitted effect of over 50% in size
Method in brief: (§3)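 HepG2 cells (600/well) mixed with RealTime-Glo MT reagent, settled 5 h at 37 C/5% CO2 before compound addition. Nonlytic NanoLuc luminescence from viable-cell prosubstrate reduction read repeatedly during 40 h treatment at 37 C.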

[4] = A CellTox Green Cytotoxicity Assay to monitor cytotoxicity in HEK293 cells - 40 hour (AID 1224871); details: CellTox Green fluorescence; series mostly up to 76.8 µM; also: nearly all actives have a fitted effect of over 45% in size; also: potency is read from the fitted curve at half-maximal effect
Method in brief: as §2

[5] = qHTS RealTime-Glo MT Cell Viability Assay in HEK293 cells - 16 hour (AID 1224872); details: RealTime-Glo luminescence; series mostly up to 76.8 µM; also: top concentration of the series differs between compounds; nearly all actives have a fitted effect of over 50% in size
Method in brief: as §1

[6] = qHTS RealTime-Glo MT Cell Viability Assay in HepG2 cells - 8 hour (AID 1224873); details: RealTime-Glo luminescence; series mostly up to 76.8 µM; also: nearly all actives have a fitted effect of over 55% in size
Method in brief: as §3

[7] = qHTS RealTime-Glo MT Cell Viability Assay in HEK293 cells - 40 hour (AID 1224874); details: RealTime-Glo luminescence; max response: stronger effect = lower value; also: nearly all actives have a fitted effect of over 50% in size
Method in brief: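 600 HEK293 cells per well, dispensed already mixed with RealTime-Glo MT reagents. Compound dosing came 5 h later. The same wells were read for luminescence at 0, 8, 16, 24, 32 and 40 h of exposure at 37 C.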

[8] = A CellTox Green Cytotoxicity Assay to monitor cytotoxicity in HEK293 cells - 24 hour (AID 1224875); details: CellTox Green fluorescence; series mostly up to 76.8 µM; also: nearly all actives have a fitted effect of over 45% in size; also: potency is read from the fitted curve at half-maximal effect
Method in brief: as §2

[9] = A CellTox Green Cytotoxicity Assay to monitor cytotoxicity in HepG2 cells - 16 hour (AID 1224876); details: CellTox Green fluorescence; series mostly up to 76.8 µM; also: nearly all actives have a fitted effect of over 45% in size
Method in brief: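 First, HepG2 cells (600/well) mixed with reagent were plated; second, after 5 h at 37 C they received compounds via pintool; third, fluorescence was measured at 0 h through 40 h at 8 h intervals.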

[10] = qHTS RealTime-Glo MT Cell Viability Assay in HepG2 cells - 32 hour (AID 1224877); details: RealTime-Glo luminescence; series mostly up to 76.8 µM; also: nearly all actives have a fitted effect of over 55% in size
Method in brief: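 Viability was tracked continuously by NanoLuc luminescence from prosubstrate reduced by living HepG2 cells, at successive time points over 40 h of compound exposure. Cells with reagent were preincubated 5 h at 37 °C before compound addition.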
% is scaled to controls: 0 for no effect and ±100 for the full control effect.

O=C1CCC(=O)N1Cl
inactive: Potency [1] | Potency [2] | outcome [3] | Potency [4] | Potency [5] | outcome [6] | max response [7] 7.58% | Potency [8] | Potency [9] | outcome [10]

CC1(C)CC(OC(=O)CCCCCCCCC(=O)OC2CC(C)(C)NC(C)(C)C2)CC(C)(C)N1
inactive: activity change, negative = cytotoxic [1] 12.2% [at 15.8 µM] | cytotoxicity [2] -1.08% [at 15.8 µM] | activity change, negative = cytotoxic [3] 6.12% [at 15.8 µM] | cytotoxicity increase [4] -6.42% [at 15.8 µM] | activity change, negative = cytotoxicity [5] 3.79% [at 15.8 µM] | viability change, negative = cytotoxic [6] -0.0146% [at 15.8 µM] | max response [7] 17% | activity change [8] -4.42% [at 15.8 µM, stronger effect = higher value] | cytotoxicity increase [9] -5.51% [at 15.8 µM] | activity change, negative = cytotoxic [10] 3.56% [at 15.8 µM]

C/C(CC(C)C)=N\O
inactive: Potency [1] | Potency [2] | outcome [3] | Potency [4] | Potency [5] | outcome [6] | max response [7] -0.628% | Potency [8] | Potency [9] | outcome [10]

CC(C)c1ccc(C=O)cc1
inactive: Potency [1] | Potency [2] | outcome [3] | Potency [4] | Potency [5] | outcome [6] | max response [7] 13.2% | Potency [8] | Potency [9] | outcome [10]

CCOc1ccccc1OCC1CNCCO1 (stereo not given)
inactive: Potency [1] | Potency [2] | outcome [3] | Potency [4] | Potency [5] | outcome [6] | max response [7] 2.19% | Potency [8] | Potency [9] | outcome [10]

c1ccc(-c2nn[nH]n2)cc1
inactive: Potency [1] | Potency [2] | outcome [3] | Potency [4] | Potency [5] | outcome [6] | max response [7] 6% | Potency [8] | Potency [9] | outcome [10]

Cc1ccnc(N)c1
inactive: Potency [1] | Potency [2] | outcome [3] | Potency [4] | Potency [5] | outcome [6] | max response [7] -4.39% | Potency [8] | Potency [9] | outcome [10]

Nc1nc(-c2ccccc2)c(Br)c(=O)[nH]1
inactive: Potency [1] | Potency [2] | outcome [3] | Potency [4] | Potency [5] | outcome [6] | max response [7] -3.06% | Potency [8] | Potency [9] | outcome [10]

CC(=O)C(C)O (stereo not given)
inactive: Potency [1] | Potency [2] | outcome [3] | Potency [4] | Potency [5] | outcome [6] | max response [7] 16% | Potency [8] | Potency [9] | outcome [10]

CC(C)C1OCCN1CCOC(=O)NCCCCCCNC(=O)OCCN1CCOC1C(C)C (stereo not given)
inactive: Potency [1] | Potency [2] | outcome [3] | Potency [4] | Potency [5] | outcome [6] | max response [7] 1.59% | Potency [8] | Potency [9] | outcome [10]

CCn1cc(C(=O)O)c(=O)c2cnc(N3CCCC3)nc21
inactive: activity change, negative = cytotoxic [1] 10% [at 6.97 µM] | cytotoxicity [2] 1.5% [at 6.97 µM] | activity change, negative = cytotoxic [3] 1.51% [at 6.97 µM] | cytotoxicity increase [4] 3.57% [at 6.97 µM] | activity change, negative = cytotoxicity [5] 1.68% [at 6.97 µM] | viability change, negative = cytotoxic [6] 5.81% [at 6.97 µM] | max response [7] 10.4% | activity change [8] 4.09% [at 6.97 µM, stronger effect = higher value] | cytotoxicity increase [9] 3.06% [at 6.97 µM] | activity change, negative = cytotoxic [10] -0.35% [at 6.97 µM]

CC(=O)OCC(=O)Nc1cc(C#N)cc(NC(=O)COC(C)=O)c1Cl
inactive: Potency [1] | Potency [2] | outcome [3] | Potency [4] | Potency [5] | outcome [6] | max response [7] 0.686% | Potency [8] | Potency [9] | outcome [10]

[O-][n+]1cccc(/C(Cl)=N/OC[C@@H](O)CN2CCCCC2)c1
inactive: Potency [1] | Potency [2] | outcome [3] | Potency [4] | Potency [5] | outcome [6] | max response [7] 2.14% | Potency [8] | Potency [9] | outcome [10]

COC(C)(OC)OC
inactive: Potency [1] | Potency [2] | outcome [3] | Potency [4] | Potency [5] | outcome [6] | max response [7] 5.48% | Potency [8] | Potency [9] | outcome [10]

CCCC(=O)OC/C=C(\C)CCC=C(C)C
active: Potency [4] 49 µM | Potency [8] 54.9 µM
inactive: Potency [1] | Potency [2] | outcome [3] | Potency [5] | outcome [6] | max response [7] 10.7% | Potency [9] | outcome [10]

CCCC(=O)OCCC(C)CCC=C(C)C (stereo not given)
inactive: Potency [1] | Potency [2] | outcome [3] | Potency [4] | Potency [5] | outcome [6] | max response [7] 0.963% | Potency [8] | Potency [9] | outcome [10]

CCCCC1CCC(O)CC1 (stereo not given)
inactive: Potency [1] | Potency [2] | outcome [3] | Potency [4] | Potency [5] | outcome [6] | max response [7] -3.78% | Potency [8] | Potency [9] | outcome [10]

CCC[C@@H]1C[C@@H](C(=O)N[C@@H]([C@H]2O[C@H](SC)[C@H](O)[C@@H](O)[C@H]2O)[C@@H](C)O)N(C)C1
inactive: Potency [1] | Potency [2] | outcome [3] | Potency [4] | Potency [5] | outcome [6] | max response [7] 0.684% | Potency [8] | Potency [9] | outcome [10]

O=C(NCN1CCOCC1)c1cnccn1
inactive: Potency [1] | Potency [2] | outcome [3] | Potency [4] | Potency [5] | outcome [6] | max response [7] 2.14% | Potency [8] | Potency [9] | outcome [10]
